Measured values reported in PubChem BioAssay (NCI).
The panel holds about 79,000 compounds, 15% with a hit somewhere; the sample as a whole holds those more often. A number with no mark means an inactive call. The source made the active and inactive calls. Rule as the data show it: active = growth inhibition above about 70%; inactive = the rest. *1 amine or outer side, *2 acyl side, *3 side chain or, on linkers, in order; H or OH if unused. Where a SMILES comes first, the peptide text is derived from it. Bridges are numbered along the chain shown (N, C = ends). Roman numbers before positions name the chains, in order. [ ]: non-standard residue; d: D form. Actinocin(1to9) = Cc1c2oc3c(C)ccc(C(=O)[*:2])c3nc-2c(C(=O)[*:1])c(N)c1=O; NMeV = CN[CH](C(=O)O)C(C)C; Sar = CNCC(=O)O

How the values were obtained:
[1] = NCI Yeast Anticancer Drug Screen. Data for the rad50 strain (AID 155);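 also: 0% = growth of vehicle-only cultures of the same strain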; settings: S. cerevisiae rad50 strain growth inhibition; at 50.0 µM; stronger effect = higher value
How it was run: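 Compounds were tested on a yeast strain with an engineered DNA damage repair alteration; the reported value is growth inhibition normalised to vehicle treatment.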

[2] = NCI Yeast Anticancer Drug Screen. Data for the mec2-1 strain (AID 157); settings: S. cerevisiae mec2-1 strain, at 50.0 µM, stronger effect = higher value
How it was run: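 Using mec2-1 yeast: add compound, measure growth, express inhibition versus vehicle-treated cultures.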

[3] = NCI Yeast Anticancer Drug Screen. Data for the sgs1 mgt1 strain (AID 161);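 also: 0% = growth of cultures given vehicle only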; settings: S. cerevisiae sgs1 mgt1 strain, at 50.0 µM, stronger effect = higher value
How it was run: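 This yeast growth screen uses a strain with defined DNA-repair lesions; compound-treated growth is compared with vehicle-treated growth.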

[4] = NCI Yeast Anticancer Drug Screen. Data for the cln2 rad14 strain (AID 165);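 also: 0% = growth equal to vehicle treated cultures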; settings: S. cerevisiae cln2 rad14 strain, at 50.0 µM, stronger effect = higher value
How it was run: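 Yeast strain cln2 rad14, bearing defects in cell cycle control and DNA repair, serves as the test system; values reflect growth inhibition compared with vehicle.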

[5] = NCI Yeast Anticancer Drug Screen. Data for the bub3 strain (AID 167); settings: S. cerevisiae bub3 mutant strain, at 50.0 µM, stronger effect = higher value
How it was run: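 Growth of a checkpoint-deficient yeast mutant is measured after compound exposure. Values represent inhibition relative to vehicle.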

[6] = NCI Yeast Anticancer Drug Screen. Data for the mlh1 rad18 strain (AID 175); settings: S. cerevisiae mlh1 rad18 strain growth inhibition; at 50.0 µM; stronger effect = higher value
How it was run: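 Steps: expose repair-defective yeast to compound; measure growth; express inhibition against vehicle-treated controls.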

Row | Structure (SMILES) | growth inhibition [1] | growth inhibition [2] | growth inhibition [3] | growth inhibition [4] | growth inhibition [5] | growth inhibition [6]
1 | C(=NCCN1CCOCC1)=NC1CCCCC1 | -22.4% | -3.25% | -10.9% | -21.1% | -58.1% | -16.1%
2 | CCC(=O)C(c1ccccc1)(c1ccccc1)C(C)CN(C)C (stereo not given) | -8.7% | -9.2% | 9.35% | -5.55% | -4.9% | -6.35%
3 | NC(Cc1ccc(O)c(F)c1)C(=O)O (stereo not given) | -37.1% | -40.4% | -41.2% | -2.75% | -51.9% | -14.3%
4 | Clc1ccc(-c2ccccc2)cc1Cl | 12.9% | -12.5% | -8.85% | -0.8% | 14.6% | 1.9%
5 | O=C1CN=C(c2ccccc2)c2ccncc2N1 | 4.15% | 4.5% | 12.6% | 19.1% | 5.35% | 28.6%
6 | CCOC(=O)C(O)(c1ccccc1)c1ccccc1 | 2.05% | -5.95% | 6.85% | 16.8% | -3.35% | 31%
7 | O=P(N1CCCCCC1)(N1CC1)N1CC1 | -2.15% | 11% | -11.4% | 3.95% | -3.25% | 6.35%
8 | COc1cc2c(c(OC)c1OC)CC1c3c(cc4c(c3-2)OCO4)CCN1C (stereo not given) | -5.85% | -31.5% | -18.1% | 13.7% | 2.1% | -17.3%
9 | CCCCCC1(C(C)C)C(=O)NC(=O)NC1=O | 3.1% | 8.65% | 1.5% | 15.3% | -0.6% | 6.35%
10 | NC1CC2NC3CCCCC3NC2CC1N (stereo not given) | 14.8% | 6.25% | -0.6% | 19.5% | -22.4% | 6.55%
11 | O=[N+]([O-])OC(c1ccncc1)C(O[N+](=O)[O-])c1ccncc1 (stereo not given) | 7.7% | -2.35% | -6.25% | 16.9% | -5.3% | 21.3%
12 | CCC(C)C1NC(=O)C(NC(=O)c2c3nc4c(C(=O)NC5C(=O)NC(C(C)C)C(=O)N6CCCC6C(=O)N(C)CC(=O)N(C)C(C(C)C)C(=O)OC5C)ccc(C)c4oc-3c(C)c(=O)c2N)C(C)OC(=O)C(C(C)C)N(C)C(=O)CN(C)C(=O)C2CCCN2C1=O (stereo not given) (I: TIP[Sar][NMeV] / II: TVP[Sar][NMeV]; ester I:1-I:C, II:1-II:C; linker I:N-II:N via Actinocin(1to9); configuration not given here) | 88% (active) | 92.2% (active) | 91.2% (active) | 88.3% (active) | 89.8% (active) | 85.7% (active)
13 | O[C@H]1[C@H](O)[C@@H](O)CN2CC[C@H](O)[C@H]12 | -25.9% | -24.1% | -18.1% | -4.1% | -9.05% | -24.6%
14 | COC(=O)CP(=O)(OC)OC | 5.3% | -24.1% | 1.8% | -3.15% | 1% | 7.2%
15 | CN(C)C(=O)CCCc1ccc(N(CCCl)CCCl)cc1 | 19.6% | -1.85% | 5.3% | 9.55% | -0.9% | 9.6%
16 | CC(C)=CC1CC(=[N+]=[N-])C(=O)C1(C)C (stereo not given) | 33.5% | 7.1% | 17% | 16.9% | 4.05% | 28.6%
17 | NNc1nncn1N | -5.25% | -10.9% | -23.4% | 51.3% | -17.5% | -6.25%
18 | O=C(CCC1C(=O)NC(=S)NC1=O)c1ccc2ccccc2c1 | 14.7% | 17.8% | -12.2% | 5.3% | -7.95% | -8.15%
19 | CCOC(=O)C(Br)CBr (stereo not given) | 6.35% | -17.9% | 4.85% | -2.3% | -16.1% | 23.1%
20 | CCOC(=O)/C=C/CP(=O)(OCC)OCC | 7.9% | -11.5% | 15.2% | 11.3% | 9.55% | 18.2%

Row | Structure (SMILES) | growth inhibition [1] | growth inhibition [2] | growth inhibition [3] | growth inhibition [4] | growth inhibition [5] | growth inhibition [6]
21 | CC(C)CC(C)(C)COP(=S)(OCC(C)(C)CC(C)C)OCC(C)(C)CC(C)C | 13.6% | -15% | 0.8% | -37% | -8.75% | 10.6%
22 | CCNc1ccc([N+](=O)[O-])cc1[N+](=O)[O-] | 11.3% | 16.9% | 7.45% | 4.5% | -6.4% | 5.9%
23 | CCCC/C=C/C=C/C=C/CCCCCCCC(=O)OCC(COC(=O)CCCCCCC/C=C/C1C=CC(CCCC)C(C(=O)O)C1C(=O)O)OC(=O)CCCCCCC/C=C/C=C/C=C/CCCC (stereo not given) (tested in a mixture with another compound) | -10.8% | -20.1% | 4.55% | -3.85% | 7.6% | -0.45%
24 | CCN(CC)CCN(CC)CC.CCN(CC)CCN(CC)CC.[Cu+2].[Cu+2].[O-][Cl+3]([O-])([O-])[O-].[OH3+].[OH3+] | -2.85% | 1.85% | -0.35% | 16.1% | 12.6% | 15.7%
25 | O=C1NC2(CCCC2)C(=O)N1CCCN(CCCl)CCCl | 2.75% | 12.9% | 25.1% | -37.3% | 7.35% | 3.2%
26 | O=P(O)(O)SP(=O)(O)O.[Zn+2] | -20.9% | 9.55% | -15.8% | -8.7% | -12.6% | -1.35%
27 | C1C[OH+]CC[OH+]CC[OH+]CC[OH+]CC[OH+]1.[Cl-].[V] | -13.2% | -6.25% | -1.95% | -10.8% | -12% | -1%
28 | O=NN1CCN(N=O)CC1 | 4.9% | -0.6% | 6.3% | 8.95% | -0.6% | 28.1%
29 | CCOC(=O)COc1cc(Cl)c(S(=O)(=O)F)cc1Cl | 98.8% (active) | 92.3% (active) | 97.3% (active) | 93.1% (active) | 98.3% (active) | 98% (active)
30 | O=Cc1ccccc1O.[Nd] | -0.65% | -33.6% | 17.2% | 6.65% | 3.9% | 6.6%
31 | Nc1ccc(Oc2ccc(N)cc2)cc1 | 3.1% | 10% | 14.6% | 11.7% | 12.4% | 26.1%
32 | CCCCCCCCCCNP(=O)(Oc1ccccc1)Oc1ccccc1 | -21.8% | 4.05% | -16.4% | -24.5% | -4.75% | -23.9%
33 | CCCC[C@@H]1CCN2C[C@@H](O)[C@@H](O)[C@@H]2[C@H]1O | -2.4% | 5.65% | -9.45% | 11.7% | 12.2% | -12.9%
34 | O=C(N/N=C/c1cc(Cl)cc(Cl)c1[O-])c1ccccc1O.O=C(N/N=C/c1cc(Cl)cc(Cl)c1[O-])c1ccccc1O.[Ni+2] | -8.75% | -15.8% | -14.8% | -41.2% | 6.9% | -17.1%
35 | CN1[C@@H](CC(=O)c2ccccc2)CCC[C@H]1CC(=O)c1ccccc1 | 21.2% | 5.4% | 42.5% | 37.3% | 28.2% | 1.25%
36 | [NH-]C(CCC(N)=O)C(=O)O.[NH-]C(CCC(N)=O)C(=O)O.[Pd+2] (stereo not given) | -14.6% | -3.2% | -7.55% | -71.6% | -1.1% | -8.1%
37 | c1ccc(CC2NC(Cc3ccccc3)N3C(Cc4ccccc4)N23)cc1 (stereo not given) | -2.65% | 1.9% | 0.9% | -6.25% | 9% | 3.45%
38 | [Se]=P(NC1CCCCC1)(NC1CCCCC1)NC1CCCCC1 | 14.5% | -0.9% | 2% | 5.1% | 3.25% | 17.9%
39 | O=c1oc2ccccc2c(O)c1C(c1ccc2c(c1)OCO2)c1c(O)c2ccccc2oc1=O | -5.8% | -4.75% | 34.7% | 7% | 3.65% | 28.4%
40 | O=S(=O)(F)c1cccc(Cl)c1C[P+](c1ccccc1)(c1ccccc1)c1ccccc1 | 25.5% | 3% | 13.7% | 12.7% | 25.5% | 41.4%
